# Results published in PubChem BioAssay (NCATS).
# Results filed as inconclusive are left out. A call without a number means that no potency is given here. Calls of active or inactive are those of the source. Calls come from the whole dose curve; as a rule, active = well fitted curve in the direction sought with a large enough effect; inconclusive = small, poorly fitted or top-dose-only effect, or another doubt; inactive = no such curve, though single readings can be large; an effect the other way counts as inactive or inconclusive.
# Assays:
# [1] = qHTS to identify inhibitors of the type 1 interferon - major histocompatibility complex class I in skeletal muscle: primary screen against the NCATS Pharmaceutical Collection (AID 1347407); conditions: human skeletal muscle cells, IFN-b-induced MHC-I HiBiT luminescence, 24 h; series mostly up to 45.9 µM;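 note: luminescence of HiBiT knocked into endogenous HLA-B as interferon-induced MHC class I level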; note: potency is the fitted concentration of half-maximal effect
# In short: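 HLA-B HiBiT myoblasts, dexamethasone-free growth medium + 4 ng/ml IFN-b; compounds pinned 1 h after seeding, […] from 46 uM; 24 h, 37 C, 5% CO2; lytic HiBiT detection, 10 min RT, luminescence.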
# [2] = molecular target: Protein phosphatase 1D (Homo sapiens) (UniProt O15297); assay: RapidFire Mass Spectrometry qHTS Assay for Modulators of WT P53-Induced Phosphatase 1 (WIP1) (AID 1347424); conditions: WIP1 dephosphorylation of phosphopeptide, RapidFire MS; series mostly up to 63 µM;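 note: amount of dephosphorylated VEPPL-S-QETFS peptide product formed by WIP1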
# In short: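 RapidFire mass spectrometry measured dephosphorylated peptide after 5 min room-temperature reaction of 2 uM VEPPL-pS-QETFS with 10 nM WIP1 (50 mM Tris-HCl pH 7.5, 30 mM MgCl2, 0.1 mM EGTA, BSA), following 1 hr compound preincubation; 1 uM isotope-labelled product standard.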
# [3] = molecular target: Protein phosphatase 1D (Homo sapiens) (UniProt O15297); assay: Rhodamine-PBP qHTS Assay for Modulators of WT P53-Induced Phosphatase 1 (WIP1) (AID 1347425); conditions: recombinant WIP1, Rhodamine-PBP phosphate fluorescence, real-time; series mostly up to 57.5 µM
# In short: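 The read-out is the change in Rhodamine-PBP fluorescence (f1 - f0, ex 525/em 598 nm) as Pi is released, read each minute for 11 min. Final reaction: 5 nM WIP1, 10 uM phosphopeptide VEPPL-pS-QETFS, 10 uM Rh-PBP, 50 mM Tris-HCl pH 7.5, 30 mM MgCl2. Compound was preincubated with enzyme for 1 hour at room temperature.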
# [4] = qHTS for inhibitors of adenylyl cyclases using a fission yeast platform: a pilot screen against the NCATS LOPAC library (AID 1347410); conditions: S. pombe CHP2027, fbp1-GFP fluorescence, 18 h, yeast expressing mammalian AC9 and human GNAS; series mostly up to 57.5 µM
# In short: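 Read-out: fbp1-GFP fluorescence by laser scanning cytometry (488 nm laser), a gain of signal when AC/cAMP-PKA signalling is inhibited. Strain CHP2027 expressing AC9, GNAS and PDE4D2; compounds at up to 57 µM; 18 h, 30C.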
# [5] = qHTS to identify inhibitors of the type 1 interferon - major histocompatibility complex class I in skeletal muscle: primary screen against the NCATS Mechanism Interrogation Plate v5.0 (MIPE) Libary (AID 1347411); conditions: iHSKM cells + IFN-b, HiBiT-tagged MHC-I luminescence, 24 h; series mostly up to 45.8 µM; note: nearly all actives have a fitted effect of over 65% in size; note: potency is the fitted concentration of half-maximal effect
# In short: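 IFN-beta-driven (4 ng/ml) HLA-B-HiBit expression in CRISPR-tagged C25cl48 myoblasts; compounds 11-pt, 1:3, max 46 uM, 24 hr exposure; lytic NanoLuc complementation luminescence.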
# [6] = Validation qHTS assay for inhibitors of Activation Induced Cytidine Deaminase (AID): UDG Counterscreen signal (AID 1347427); conditions: biochemical UDG counterscreen, fluorescence signal; series mostly up to 115 µM
# In short: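 Fluorescence at 560 nm excitation, 665 nm emission reports UDG signal after 250 mM NaOH (2x) addition and 30 min. Enzymes (AID 1 uM, UDG 2 U/mL, at 4/3x) preincubated 10 min with compound, then 4 h with 4x 250 nM DJC20/DJC23 substrate at room temperature.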
# Protein phosphatase 1D (Homo sapiens), sequence (O15297 whole entry, looked up): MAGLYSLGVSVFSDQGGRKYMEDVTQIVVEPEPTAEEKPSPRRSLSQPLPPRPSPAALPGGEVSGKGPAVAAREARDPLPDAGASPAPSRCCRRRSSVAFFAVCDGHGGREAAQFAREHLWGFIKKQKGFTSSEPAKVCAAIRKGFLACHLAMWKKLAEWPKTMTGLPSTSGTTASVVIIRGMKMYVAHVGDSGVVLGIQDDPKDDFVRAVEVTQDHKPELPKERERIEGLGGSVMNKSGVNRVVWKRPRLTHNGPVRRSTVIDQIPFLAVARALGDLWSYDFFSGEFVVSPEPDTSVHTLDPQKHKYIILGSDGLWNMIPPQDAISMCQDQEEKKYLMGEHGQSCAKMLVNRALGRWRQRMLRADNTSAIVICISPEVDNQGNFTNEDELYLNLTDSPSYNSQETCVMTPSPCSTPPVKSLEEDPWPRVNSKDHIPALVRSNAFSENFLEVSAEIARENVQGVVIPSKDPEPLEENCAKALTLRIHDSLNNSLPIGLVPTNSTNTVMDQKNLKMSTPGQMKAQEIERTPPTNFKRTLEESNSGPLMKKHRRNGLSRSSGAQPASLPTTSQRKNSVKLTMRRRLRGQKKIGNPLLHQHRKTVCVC
smiles,measurement,setting,value
CCCCCC1Nc2cc(C(F)(F)F)c(S(N)(=O)=O)cc2S(=O)(=O)N1 (stereo unspecified),Potency,[1],inactive
same,Potency,[2],inactive
same,outcome,[3],inactive
O=C(CCCl)NCc1ccccc1,Potency,[1],inactive
same,outcome,[3],inactive
Cc1cccc(N(C)C(=S)Oc2ccc3c(c2)CCC3)c1,Potency,[1],inactive
same,outcome,[3],inactive
CC[C@@]1(O)C(=O)OCc2c1cc1n(c2=O)Cc2c-1nc1ccccc1c2/C=N/OC(C)(C)C,Potency,[1],0.745 µM (active)
same,outcome,[3],inactive
CCCOc1ccc2c(c1)CC[C@@H]1[C@@H]2CC[C@]2(C)C(OC)CC[C@@H]12 (stereo partly specified),Potency,[1],inactive
same,outcome,[3],inactive
CC(=O)OCC[N+](C)(C)C,Potency,[1],inactive
same,outcome,[3],inactive
CCOC(=O)OCC/C(SC(=O)OCC)=C(\C)N(C=O)Cc1cnc(C)nc1N,Potency,[1],inactive
same,outcome,[3],inactive
CCOc1c(N2CCOCC2)cnn(C)c1=O,Potency,[1],inactive
same,outcome,[3],inactive
O=C1Cc2cc(Cl)ccc2N1,Potency,[1],inactive
same,outcome,[3],inactive
Cn1cc(S(C)=O)c(=O)c2ccc(F)cc21 (stereo unspecified),Potency,[1],inactive
same,outcome,[3],inactive
C/C(=N\O)[C@@H](C)NCC(C)(C)CN[C@H](C)/C(C)=N/O,Potency,[1],inactive
same,outcome,[3],inactive
O=C1CC2(CCCC2)CC(=O)N1CCNCC1COc2ccccc2O1 (stereo unspecified),Potency,[1],inactive
same,outcome,[3],inactive
CN1CCC(=C2c3ccccc3CCc3cccnc32)CC1,Potency,[1],inactive
same,Potency,[2],inactive
same,outcome,[3],inactive
CSCC[C@H](NC(=O)[C@H](Cc1c[nH]c2ccccc12)NC(=O)CCNC(=O)OC(C)(C)C)C(=O)N[C@@H](CC(=O)O)C(=O)N[C@@H](Cc1ccccc1)C(N)=O,Potency,[1],inactive
same,outcome,[3],inactive
CC(=O)N(CC(O)CO)c1c(I)c(C(=O)NCCO)c(I)c(C(=O)NCC(O)CO)c1I (stereo unspecified),Potency,[1],inactive
same,Potency,[2],inactive
same,outcome,[3],inactive
c1ccc(C(O[C@H]2CCCN(CCc3ccc4c(c3)OCO4)C2)c2ccccc2)cc1,Potency,[1],inactive
same,Potency,[2],inactive
same,outcome,[3],inactive
N=C(N)c1ccc(OCCCOc2ccc(C(=N)N)cc2)cc1,Potency,[1],inactive
same,outcome,[3],inactive
CC(C)(C)c1cc(C=O)cc(C(C)(C)C)c1O,Potency,[1],inactive
same,outcome,[3],inactive
CN(CC1(C)CCCO1)S(=O)(=O)c1ccc(Cl)c(S(N)(=O)=O)c1 (stereo unspecified),Potency,[1],inactive
same,outcome,[3],inactive
CCN(CC)C(=O)C1CN2CCc3cc(OC)c(OC)cc3C2CC1OC(C)=O (stereo unspecified),Potency,[1],inactive
same,Potency,[2],inactive
same,outcome,[3],inactive
CCC(=O)Oc1ccc2c(c1)CC[C@@H]1[C@@H]2CC[C@@]2(C)[C@H]1C[C@@H](OC(=O)CC)[C@@H]2OC(=O)CC,Potency,[1],inactive
same,outcome,[3],inactive
COc1ccc2c(c1)CCCC2=O,Potency,[1],inactive
same,outcome,[3],inactive
CCOC(=O)C(=O)CCc1ccccc1,Potency,[1],inactive
same,outcome,[3],inactive
CC(=O)N(CC(=O)N(C)C)c1ccccc1,Potency,[1],inactive
same,outcome,[3],inactive
O=[N+]([O-])c1nccn1CO[C@@H](CO)[C@H](O)CO,Potency,[1],inactive
same,Potency,[2],inactive
same,outcome,[3],inactive
CCCCCCCCCCCCCCCCCCN(C)C,Potency,[1],inactive
same,Potency,[2],inactive
same,outcome,[3],inactive
COCCc1ccc(OCC2CO2)cc1 (stereo unspecified),Potency,[1],inactive
same,Potency,[2],inactive
same,outcome,[3],inactive
CN1[C@@H]2CC[C@H]1CC(NC(=O)n1c(=O)[nH]c3ccccc31)C2 (stereo partly specified),Potency,[1],inactive
same,Potency,[2],inactive
same,outcome,[3],inactive
CCCCCCCCCCCCCCCC[N+](C)(C)Cc1ccccc1,Potency,[1],23.6 µM (active)
same,outcome,[3],inactive
CCOC(=O)c1ccc(O)c(O)c1,Potency,[1],inactive
same,Potency,[2],inactive
same,outcome,[3],inactive
Cc1ccc(O)cc1,Potency,[1],inactive
same,outcome,[3],inactive
COC(=O)[C@H]1[C@H]2C[C@@H]3c4[nH]c5cc(OC)ccc5c4CCN3C[C@H]2C[C@@H](OC(=O)/C=C/c2ccc(O)c(OC)c2)[C@@H]1OC,Potency,[1],inactive
same,outcome,[3],inactive
COc1cc(/C=C/C(N)=O)cc(OC)c1OC,Potency,[1],inactive
same,outcome,[3],inactive
Cn1c(=O)c2c(ncn2CC(=O)O)n(C)c1=O,Potency,[1],inactive
same,outcome,[3],inactive
Nc1ncnc2nc[nH]c12,Potency,[1],inactive
same,outcome,[3],inactive
C[C@H]1NCc2cc(-c3ccc4c(=O)c(C(=O)O)cn(C5CC5)c4c3OC(F)F)ccc21,Potency,[1],inactive
same,outcome,[3],inactive
C1=CC2C3C=CC(C3)C2C1 (stereo unspecified),Potency,[1],inactive
same,outcome,[3],inactive
Cc1ncc(CO)c(CO)c1O,Potency,[1],inactive
same,Potency,[2],inactive
same,outcome,[3],inactive
Nc1cc(C(F)(F)F)ccc1S,Potency,[1],inactive
same,outcome,[3],inactive
CC(C)N(CCC(=O)c1ccc2ccccc2c1)Cc1ccccc1,outcome,[4],inactive
same,Potency,[5],5.87 µM (active)
same,outcome,[6],inactive
CCOC(=O)c1cc(=O)c2c(OCC(COc3cccc4oc(C(=O)OCC)cc(=O)c34)OC(=O)[C@@H](N)CCCCN)cccc2o1,Potency,[2],inactive
CCC1=C[C@@H]2CN(C1)Cc1c([nH]c3ccccc13)[C@@](C(=O)OC)(c1cc3c(cc1OC)N(C)[C@H]1[C@@](O)(C(=O)OC)[C@H](OC(C)=O)[C@]4(CC)C=CCN5CC[C@]31[C@@H]54)C2,Potency,[5],inactive
same,Potency,[2],inactive
same,outcome,[3],inactive
